# Data taken from the antibiotic and cytotoxicity screens of Wong et al. (2023).
# Hit rate of the full screen: of about 39,000 compounds, about 1,500 (3.8%) were called active. This excerpt belongs to a sample that is enriched for actives.
# Test system: HSkMC (human skeletal muscle cells)
# Test: cytotoxicity call (relative viability < 0.9)
# Conditions: 10 µM
row,SMILES,cytotoxicity call
1,C[C@H](CO)N1C[C@H](C)[C@@H](CN(C)Cc2ccc3c(c2)OCO3)OCCCC[C@H](C)Oc2ccc(NC(=O)Nc3ccc(C(F)(F)F)cc3)cc2C1=O,active
2,COc1ccc(S(=O)(=O)N(C)C[C@@H]2Oc3c(NS(=O)(=O)c4ccc(C)cc4)cccc3C(=O)N([C@@H](C)CO)C[C@H]2C)cc1,inactive
3,C[C@H](CO)N1C[C@H](C)[C@@H](CN(C)Cc2ccc(-c3ccccc3)cc2)Oc2c(NC(=O)Nc3ccc(F)cc3)cccc2C1=O,inactive
4,O=C(O)c1cn(C2CC2)c2cc(N3CCC(O)(COc4ccc(N5C[C@H](CO)OC5=O)cc4F)CC3)c(F)cc2c1=O,inactive
5,COc1ccc2c(-c3ccc(Cl)cc3)c(C)oc2c1,inactive
6,C[C@H](CO)N1C[C@H](C)[C@@H](CN(C)C(=O)Nc2ccc(F)cc2)Oc2ccc(NC(=O)Nc3ccc(C(F)(F)F)cc3)cc2C1=O,inactive
7,COc1ccc(NC(=O)Nc2ccc3c(c2)C(=O)N([C@@H](C)CO)C[C@@H](C)[C@@H](CN(C)S(=O)(=O)c2cccs2)OCCCC[C@H](C)O3)cc1,inactive
8,CC(=O)N1C[C@@H](NC(=O)c2nccn2C)[C@@H]2OCCC[C@@H]21,inactive
9,COc1ccc(S(=O)(=O)Nc2ccc3c(c2)C(=O)N([C@@H](C)CO)C[C@H](C)[C@@H](CN(C)Cc2ccc(-c4ccccc4)cc2)O3)cc1,inactive
10,Cc1noc(C)c1S(=O)(=O)N(C)C[C@@H]1Oc2ccc(NC(=O)Nc3ccccc3)cc2CC(=O)N([C@@H](C)CO)C[C@@H]1C,inactive
11,CC(C)C#Cc1cnc2c(c1)C(=O)N([C@@H](C)CO)C[C@H](C)[C@@H](CN(C)C(=O)c1ccc3c(c1)OCO3)O2,inactive
12,C=CCOC(=O)[C@H]1[C@@H]2C(=O)O[C@@H](c3ccccc3)[C@@H](c3ccccc3)N2[C@@H](c2ccc(OCCOC(=O)[C@H]3C[C@H]4C(=O)N5CCC[C@H]5C(=O)N4[C@H]3c3cccc(OCCO)c3)cc2)[C@]12C(=O)Nc1ccccc12,inactive
13,C[C@@H]1CCCCO[C@H](CN(C)S(=O)(=O)c2ccc(Cl)cc2)[C@@H](C)CN([C@H](C)CO)C(=O)c2cc(NC(=O)Nc3ccc(C(F)(F)F)cc3)ccc2O1,active
14,CN(C)CCCNC(=O)C[C@@H]1CC[C@H]2[C@H](COc3ccc(NC(=O)NC4CCCC4)cc3C(=O)N2C)O1,inactive
15,CO[C@@H]1CN(C)C(=O)c2ccc(NC(=O)CC(F)(F)F)cc2OC[C@H](C)N(C(=O)C2CCOCC2)C[C@H]1C,inactive
16,C[C@@H]1CCCCO[C@H](CN(C)CC2CC2)[C@@H](C)CN([C@H](C)CO)C(=O)c2cc(NC(=O)Nc3cccc4ccccc34)ccc2O1,inactive
17,C[C@H](CO)N1C[C@H](C)[C@H](CN(C)Cc2ccc(C(F)(F)F)cc2)OCCCC[C@H](C)Oc2ccc(NS(C)(=O)=O)cc2C1=O,inactive
18,C[C@H]1CN([C@@H](C)CO)C(=O)Cc2cc(NC(=O)Nc3ccc(C(F)(F)F)cc3)ccc2O[C@H]1CN(C)Cc1ccccc1,active
19,C[C@H]1CN([C@@H](C)CO)C(=O)Cc2cc(NC(=O)Nc3ccc4c(c3)OCO4)ccc2O[C@@H]1CN(C)Cc1ccc(Cl)c(Cl)c1,inactive
20,C=CCC[C@H](Cc1ccc(F)cc1)C(=O)OC[C@H](Cc1c[nH]c2ccccc12)NC(=O)[C@@H](CC=C)CC(=O)N[C@H](CO)Cc1ccccc1,active
21,NCc1ccc(-n2cccn2)cc1,inactive

row,SMILES,cytotoxicity call
1,C[C@H]1CN([C@@H](C)CO)C(=O)c2cccc(NS(=O)(=O)c3ccc(F)cc3)c2O[C@H]1CN(C)C(=O)Nc1ccc(C(F)(F)F)cc1,inactive
2,COc1ccc(N(C(=O)CSc2ncccn2)[C@@H](C(=O)NCCc2ccccc2)c2cccs2)cc1Cl,inactive
3,COc1ccc(NC(=O)Nc2ccc3c(c2)[C@H]2C[C@H](CC(=O)NCc4ccncc4)O[C@H](CO)[C@H]2O3)cc1,inactive
4,C[C@H]1CN([C@@H](C)CO)C(=O)c2cccc(NC(=O)Nc3cccc4ccccc34)c2O[C@@H]1CN(C)C(=O)Nc1ccccc1,active
5,C[C@@H]1CCCCO[C@H](CN(C)C(=O)Nc2ccc3c(c2)OCO3)[C@H](C)CN([C@H](C)CO)C(=O)c2cc(NS(=O)(=O)c3ccccc3)ccc2O1,inactive
6,C[C@H]1CCCCO[C@H](CN(C)C(=O)Nc2cccc3ccccc23)[C@@H](C)CN([C@@H](C)CO)C(=O)c2cc(NC(=O)c3ccncc3)ccc2O1,inactive
7,C[C@@H]1CCCCO[C@H](CN(C)Cc2ccc(C(F)(F)F)cc2)[C@@H](C)CN([C@@H](C)CO)C(=O)c2cc(NC(=O)Nc3ccc(C(F)(F)F)cc3)ccc2O1,inactive
8,CCCNc1ncnc(N)c1[N+](=O)[O-],inactive
9,C[C@@H]1CCCCO[C@H](CN(C)C(=O)Cc2ccccc2)[C@H](C)CN([C@@H](C)CO)C(=O)c2cc(NC(=O)Nc3ccccc3)ccc2O1,inactive
10,Cc1cccnc1[C@@H](NC(=O)C1CCN(CCOc2ccc(Cl)cc2Cl)CC1)c1ccc(F)cc1,inactive
11,C[C@H]1CN([C@@H](C)CO)C(=O)Cc2cc(NC(=O)Nc3ccc(C(F)(F)F)cc3)ccc2O[C@@H]1CN(C)Cc1ccc(Oc2ccccc2)cc1,active
12,C[C@@H]1CN([C@H](C)CO)C(=O)c2cc(NC(=O)Nc3ccc(C(F)(F)F)cc3)ccc2O[C@H]1CN(C)Cc1ccc(-c2ccccc2)cc1,active
13,C[C@H]1CCCCO[C@@H](CN(C)C(=O)Nc2ccc3c(c2)OCO3)[C@@H](C)CN([C@@H](C)CO)C(=O)c2cc(NC(=O)c3ccccc3)ccc2O1,inactive
14,C[C@@H]1CN([C@H](C)CO)C(=O)c2cccc(NC(=O)C3CCOCC3)c2O[C@@H]1CN(C)Cc1ccc2c(c1)OCO2,inactive
15,COc1cc2c(NC3CCN(C(C)C)CC3)nc(N3CCC(F)(F)CC3)nc2cc1OCCCN1CCCC1,active
16,Cc1ccc(S(=O)(=O)Nc2ccc3c(c2)C(=O)N([C@@H](C)CO)C[C@H](C)[C@H](CN(C)Cc2ccc(C(F)(F)F)cc2)OCCCC[C@H](C)O3)cc1,inactive
17,O=C(N[C@H]1CC[C@@H](CC(=O)N2CCOCC2)O[C@@H]1CO)c1ccc2c(c1)OCO2,inactive
18,Cc1noc(C)c1NC(=O)Nc1ccc2c(c1)C(=O)N([C@H](C)CO)C[C@H](C)[C@H](CN(C)Cc1ccncc1)OCCCC[C@@H](C)O2,inactive
19,C[C@@H]1CCCCO[C@@H](CN(C)Cc2ccc(C(F)(F)F)cc2)[C@@H](C)CN([C@@H](C)CO)C(=O)c2cc(NC(=O)Nc3ccc(C(F)(F)F)cc3)ccc2O1,active
20,C=CCC[C@H](Cc1ccc(F)cc1)C(=O)O[C@H](CNC(=O)[C@@H](CC=C)CC(=O)N(CCO)Cc1ccccc1)c1ccccc1,inactive
21,C[C@@H]1CN([C@H](C)CO)C(=O)c2cccc(NC(=O)Nc3ccccc3)c2O[C@@H]1CN(C)Cc1ccc(Oc2ccccc2)cc1,inactive

row,SMILES,cytotoxicity call
1,C[C@H]1CN([C@@H](C)CO)C(=O)c2cccc(NC(=O)Nc3ccc(C(F)(F)F)cc3)c2O[C@H]1CN(C)S(=O)(=O)c1ccc(F)cc1,inactive
2,CS(=O)(=O)N1CCc2c(-c3cnc(N)nc3)nc(N3CCOCC3)nc21,active
3,CC(C)NC(=O)[C@@H](N)c1ccccc1,inactive
4,CO[C@@H]1CN(C)C(=O)c2cc(NC(=O)NC(C)C)ccc2OC[C@H](C)N(Cc2ccc(-c3ccccn3)cc2)C[C@@H]1C,inactive
5,COc1ccc(S(=O)(=O)Nc2ccc3c(c2)CC(=O)N([C@@H](C)CO)C[C@@H](C)[C@@H](CN(C)Cc2ccc(Cl)c(Cl)c2)O3)cc1,active
6,C[C@@H]1CN([C@@H](C)CO)C(=O)c2cccc(NC(=O)Nc3ccccc3)c2O[C@@H]1CN(C)Cc1ccc(C(F)(F)F)cc1,inactive
7,Cc1ccc(S(=O)(=O)N[C@@H](Cc2ccccc2)C(=O)NCCCn2cc(C(=O)NO)nn2)cc1,inactive
8,C[C@H]1CN([C@@H](C)CO)C(=O)c2cc(NC(=O)Cc3cn(C)c4ccccc34)ccc2O[C@@H]1CN(C)Cc1ccc(Oc2ccccc2)cc1,active
9,C[C@@H]1CN([C@@H](C)CO)C(=O)c2cccc(NC(=O)Nc3ccc(C(F)(F)F)cc3)c2O[C@H]1CN(C)Cc1ccc2c(c1)OCO2,active
10,C[C@H](CO)N1C[C@H](C)[C@H](CN(C)Cc2ccc(Cl)c(Cl)c2)Oc2ccc(NC(=O)Cc3cn(C)c4ccccc34)cc2CC1=O,inactive
11,CCC[C@@H](O)C#Cc1cnc2c(c1)C(=O)N([C@H](C)CO)C[C@H](C)[C@H](CN(C)S(C)(=O)=O)O2,inactive
12,COc1ccc(NC(=O)N(C)C[C@H]2OCCCC[C@@H](C)Oc3ccc(NC(=O)Nc4ccc(C(F)(F)F)cc4)cc3C(=O)N([C@@H](C)CO)C[C@H]2C)cc1,inactive
13,C[C@@H]1CN([C@@H](C)CO)C(=O)Cc2cc(NC(=O)Nc3ccc(C(F)(F)F)cc3)ccc2O[C@@H]1CN(C)C(=O)Nc1ccccc1,active
14,Cc1noc(C)c1NC(=O)Nc1ccc2c(c1)C(=O)N([C@@H](C)CO)C[C@H](C)[C@H](CN(C)Cc1ccc(Cl)c(Cl)c1)OCCCC[C@@H](C)O2,inactive
15,CC(=NNC(=O)c1nnn(-c2nonc2N)c1CN1CCC(C)CC1)c1cccc(Br)c1,inactive
16,COCC(=O)N1C[C@H](C)[C@H](OC)CN(C)C(=O)c2cc(NC(=O)c3cc(C)on3)ccc2OC[C@H]1C,inactive
17,C[C@H]1CN([C@@H](C)CO)C(=O)Cc2cc(NC(=O)Nc3ccc(C(F)(F)F)cc3)ccc2O[C@@H]1CN(C)C(=O)Nc1ccccc1,inactive
18,C[C@@H]1CN([C@@H](C)CO)C(=O)c2cccc(NC(=O)Nc3ccc(C(F)(F)F)cc3)c2O[C@@H]1CN(C)Cc1ccccc1,inactive
19,CCN(CC)CCCCNc1ncc2cc(-c3c(Cl)cccc3Cl)c(NC(=O)NC(C)(C)C)nc2n1,inactive
20,COc1ccc(S(=O)(=O)Nc2ccc3c(c2)CC(=O)N([C@@H](C)CO)C[C@@H](C)[C@H](CN(C)Cc2ccc(Cl)c(Cl)c2)O3)cc1,inactive
